Test results as given in PubChem BioAssay AID1159580 (chemical genetic matrix, 2015).
Hit rate of the full screen: of about 5,500 compounds, about 2,000 (36%) were called active. Inconclusive results (about 18%) are left out. Rule as the data show it: active = normalized growth mostly below about 0.91 (no sharp cut-off); inconclusive = no clear call, values can overlap the other calls; inactive = mostly above about 0.92. Some of the results follow.

Assay: chemical genetic growth profiling, strain panel (AID 1159580);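 also: tested at 20 µM; growth read once vehicle control cultures reached saturation at 30 °C; 1 = growth at the plate median or of vehicle wells; lower values mean less growth of the strain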
Details: growth OD

Measured: normalized growth

COC(=O)CCC(C)[C@H]1CCC2C3C(C[C@H](O)[C@@]21C)[C@@]1(C)CC[C@@H](O)C[C@H]1C[C@H]3O (stereo not given in full)
inactive: S. cerevisiae deletion strains, locus YJR075W, strain HOC1, active compounds read low 0.986 | S. cerevisiae deletion strains, locus YKL009W, strain mrt4, active compounds read low 1.02 | S. cerevisiae deletion strains, locus YKL068W, active compounds read low 1 | S. cerevisiae deletion strains, locus YKL085W, strain MDH1 (second series), active compounds read low 1.01 | S. cerevisiae deletion strains, locus YKL085W, strain MDH1, active compounds read low 1.01 | S. cerevisiae deletion strains, locus YKL160W, strain elf1, active compounds read low 1.03 | S. cerevisiae deletion strains, locus YKR001C, strain vps1, active compounds read low 1 | S. cerevisiae deletion strains, locus YKR026C, strain gcn3, active compounds read low 1.03 | S. cerevisiae deletion strains, locus YKR091W, strain srl3, active compounds read low 1.01 | S. cerevisiae deletion strains, locus YLL001W, strain dnm1, active compounds read low 1.03 | S. cerevisiae deletion strains, locus YLL026W, active compounds read low 1.01 | S. cerevisiae deletion strains, locus YLL041C, strain sdh2, active compounds read low 1.01 | S. cerevisiae deletion strains, locus YLR027C, strain aat2, active compounds read low 1.01 | S. cerevisiae deletion strains, locus YLR039C, strain RIC1, active compounds read low 1.13 | S. cerevisiae deletion strains, locus YLR058C, strain SHM2, active compounds read low 1.01 | S. cerevisiae deletion strains, locus YLR102C, strain apc9, active compounds read low 1.03 | S. cerevisiae deletion strains, locus YLR113W, strain HOG1, active compounds read low 0.975 | S. cerevisiae deletion strains, locus YLR221C, strain rsa3, active compounds read low 1.02 | S. cerevisiae deletion strains, locus YLR258W, strain gsy2, active compounds read low 1.03 | S. cerevisiae deletion strains, locus YLR262C, strain YPT6 (second series), active compounds read low 1.02 | S. cerevisiae deletion strains, locus YLR262C, strain YPT6, active compounds read low 1.09 | S. cerevisiae deletion strains, locus YLR268W, strain sec22, active compounds read low 1.01 | S. cerevisiae deletion strains, locus YLR320W, strain mms22, active compounds read low 1.04 | S. cerevisiae deletion strains, locus YLR330W, strain CHS5, active compounds read low 1.01 | S. cerevisiae deletion strains, locus YLR342W, strain FKS1 (second series), active compounds read low 1.02 | S. cerevisiae deletion strains, locus YLR342W, strain FKS1, active compounds read low 1.01 | S. cerevisiae deletion strains, locus YLR357W, strain rsc2, active compounds read low 1.03 | S. cerevisiae deletion strains, locus YLR370C, strain arc18, active compounds read low 1.01 | S. cerevisiae deletion strains, locus YLR371W, strain rom2, active compounds read low 1.02 | S. cerevisiae deletion strains, locus YLR384C, strain iki3, active compounds read low 1 | S. cerevisiae deletion strains, locus YLR418C, strain cdc73, active compounds read low 0.932 | S. cerevisiae deletion strains, locus YML016C, strain PPZ1, active compounds read low 1.04 | S. cerevisiae deletion strains, locus YML032C, strain rad52, active compounds read low 1.01 | S. cerevisiae deletion strains, locus YML120C, strain ndi1, active compounds read low 1.02 | S. cerevisiae deletion strains, locus YML124C, strain tub3, active compounds read low 1.02 | S. cerevisiae deletion strains, locus YMR058W, strain fet3, active compounds read low 1.02 | S. cerevisiae deletion strains, locus YMR078C, strain ctf18, active compounds read low 1.04 | S. cerevisiae deletion strains, locus YMR125W, strain sto1, active compounds read low 1.03 | S. cerevisiae deletion strains, locus YMR129W, active compounds read low 1.01 | S. cerevisiae deletion strains, locus YMR205C, strain PFK2, active compounds read low 1.02 | S. cerevisiae deletion strains, locus YMR223W, strain ubp8, active compounds read low 0.996 | S. cerevisiae deletion strains, locus YMR231W, strain pep5, active compounds read low 1.01 | S. cerevisiae deletion strains, locus YMR263W, strain SAP30, active compounds read low 1.01 | S. cerevisiae deletion strains, locus YMR307W, strain GAS1, active compounds read low 0.86 | S. cerevisiae deletion strains, locus YNL067W, strain RPL9B, active compounds read low 1 | S. cerevisiae deletion strains, locus YNL071W, strain lat1, active compounds read low 1.01 | S. cerevisiae deletion strains, locus YNL128W, strain TEP1, active compounds read low 1.02 | S. cerevisiae deletion strains, locus YNL153C, strain GIM3, active compounds read low 0.988 | S. cerevisiae deletion strains, locus YNL183C, strain NPR1, active compounds read low 0.955 | S. cerevisiae deletion strains, locus YNL209W, strain ssb2, active compounds read low 1.02 | S. cerevisiae deletion strains, locus YNL233W, strain BNI4, active compounds read low 0.957 | S. cerevisiae deletion strains, locus YNL248C, strain rpa49, active compounds read low 1.04 | S. cerevisiae deletion strains, locus YNL250W, strain rad50, active compounds read low 1.01 | S. cerevisiae deletion strains, locus YNL271C, strain bni1, active compounds read low 1.02 | S. cerevisiae deletion strains, locus YNL298W, strain CLA4, active compounds read low 0.993 | S. cerevisiae deletion strains, locus YNL307C, strain MCK1, active compounds read low 1.03 | S. cerevisiae deletion strains, locus YNL322C, strain KRE1 (second series), active compounds read low 1.03 | S. cerevisiae deletion strains, locus YNL322C, strain KRE1, active compounds read low 1.02 | S. cerevisiae deletion strains, locus YNR049C, strain mso1, active compounds read low 1.01 | S. cerevisiae deletion strains, locus YNR052C, strain pop2, active compounds read low 1.01 | S. cerevisiae deletion strains, locus YOL006C, strain TOP1, active compounds read low 0.974 | S. cerevisiae deletion strains, locus YOL012C, strain htz1 0.777 | S. cerevisiae deletion strains, locus YOL147C, strain pex11, active compounds read low 1.03 | S. cerevisiae deletion strains, locus YOR001W, strain rrp6, active compounds read low 0.985 | S. cerevisiae deletion strains, locus YOR061W, strain CKA2, active compounds read low 1.04 | S. cerevisiae deletion strains, locus YOR069W, strain VPS5, active compounds read low 1.06 | S. cerevisiae deletion strains, locus YOR070C, strain gyp1, active compounds read low 0.995 | S. cerevisiae deletion strains, locus YOR080W, strain dia2, active compounds read low 1.01 | S. cerevisiae deletion strains, locus YOR083W, strain WHI5, active compounds read low 1.03 | S. cerevisiae deletion strains, locus YOR106W, strain vam3, active compounds read low 1.01 | S. cerevisiae deletion strains, locus YOR136W, strain idh2, active compounds read low 1.02 | S. cerevisiae deletion strains, locus YOR144C, strain elg1, active compounds read low 1.02 | S. cerevisiae deletion strains, locus YOR184W, strain ser1, active compounds read low 0.986 | S. cerevisiae deletion strains, locus YOR231W, strain MKK1, active compounds read low 0.991 | S. cerevisiae deletion strains, locus YOR265W, strain rbl2, active compounds read low 1.01 | S. cerevisiae deletion strains, locus YOR270C, strain vph1, active compounds read low 0.913 | S. cerevisiae deletion strains, locus YOR290C, strain snf2, active compounds read low 0.977 | S. cerevisiae deletion strains, locus YOR316C, strain cot1, active compounds read low 1.03 | S. cerevisiae deletion strains, locus YPL051W, strain arl3, active compounds read low 1.01 | S. cerevisiae deletion strains, locus YPL078C, strain atp4, active compounds read low 1.03 | S. cerevisiae deletion strains, locus YPL106C, strain sse1, active compounds read low 1.05 | S. cerevisiae deletion strains, locus YPL240C, strain hsp82, active compounds read low 1 | S. cerevisiae deletion strains, locus YPL241C, strain CIN2, active compounds read low 1.02 | S. cerevisiae deletion strains, locus YPL256C, strain CLN2, active compounds read low 0.981 | S. cerevisiae deletion strains, locus YPR119W, strain clb2, active compounds read low 1.03 | S. cerevisiae deletion strains, locus YPR141C, strain kar3, active compounds read low 1.03 | S. cerevisiae deletion strains, locus YPR163C, strain tif3, active compounds read low 1.03 | S. cerevisiae deletion strains, locus YPR167C, strain met16, active compounds read low 1.03 | S. cerevisiae deletion strains, strain wtn01, active compounds read low 1.01 | S. cerevisiae strains, strain wild type, active compounds read low 1.02
